Hits are enriched below; roughly 21% of the tested compounds scored in any of these assays.
CHX counter: affects cycloheximide protein synthesis inhibition readout, counter-screen | max response, % | cell reporter, cycloheximide protein synthesis inhibition counterscreen | hit rate 12% among 300,000; in the data active means max response mostly above about 13%, no sharp cut-off; inactive means mostly below about 14%; further: read at 38.3 µM for the half of the compounds with a filed dose; 0% is about no effect
Pf growth 48h: P. falciparum growth inhibition at 48 hours (one generation) | P. falciparum luciferase growth in erythrocytes, 48 h | hit rate 5.9% among 310,000 | Potency, µM (doses to about 28.7 µM), without a hit: at the highest dose activity change, negative = inhibition, hits mostly inhibitors; further: potency means the concentration at half of the fitted maximal effect; on the % scale 0 is the no-effect control and ±100 the full control effect
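Luminescence readout; reporter = integrated firefly luciferase in P. falciparum. RBC culture at 2% hematocrit, 0.1% parasitemia final, 37 C/5% CO2; decreased signal taken as growth inhibition.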
Pf growth 96h: P. falciparum growth inhibition at 96 hour, primary screen for plastid delayed-death inhibitors | P. falciparum luciferase reporter growth, 96 h | Potency, µM (series often up to 28.7 µM), without a hit: at the highest dose activity change, negative = inhibition, actives largely listed as inhibitors | hit rate 6.9% among 320,000; further: potency means the concentration at half of the fitted maximal effect; on the % scale 0 is the no-effect control and ±100 the full control effect
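Readout is luminescence from an integrated firefly luciferase in P. falciparum. Red cells, 2% hematocrit and 0.05% parasitemia final, were cultured with compound through two parasite generations (96 hours) at 37 C, 5% CO2.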
Shiga toxin inh: Shiga toxin inhibition. hit rate 9.2% among 290,000. Vero cells, Shiga toxin protein synthesis inhibition reporter. inhibition, % at 38.7 µM; in the data active means inhibition mostly above about 28%, no sharp cut-off; inactive means mostly below about 43%; further: 0% is about no effect
Numbers without * were called inactive; i = inactive; ? = inconclusive; / = no result given; [ ] = remark or other dose. Unless noted, the call rests on the fitted dose curve; in most records, active means well fitted inhibition curve with a large enough effect; inconclusive means small, poorly fitted or top-dose-only effect, or another doubt; inactive means no such curve, though single readings can be large or run the other way.

SMILES	CHX counter	Pf growth 48h	Pf growth 96h	Shiga toxin inh
CC(=O)c1c(C)[nH]c(C(=O)OCC(=O)NCCCc2ccccc2)c1C	/	?	9.3µM*	/
Cc1cc(C)cc(N(CC(=O)NC2CCCC2)C(=O)CCC(=O)Nc2cc(C)ccn2)c1	-4	?	?	-13
COc1ccc(OC)c(N(C)S(=O)(=O)c2cc3c(cc2C)NC(=O)CO3)c1	-2	?	0%	4
COc1cccc(/C=N/NC(=O)CNC(=O)COc2cccc(C)c2)c1O	-1	2.9µM*	46%	14
COc1cccc(CC(=O)Nc2cc(C(F)(F)F)ccc2N2CCCC2)c1	-2	?	13µM*	2
CC(=O)N(c1ccccc1)c1nc(C)cc(C)c1C#N	-4	-2%	3%	8
Cc1ccc(NC(=O)C(=O)NNC(=O)c2cccs2)cc1	29*	19%	?	38
CN(C)S(=O)(=O)c1cccc(NC(=O)c2cc3ccccc3o2)c1	57*	64%	/	54
COCCN(CCOC)C(=O)c1cc2sc3ccccc3c2s1	12	?	?	68
Cc1cc(C)nc(SCC(=O)Nc2ccccc2[N+](=O)[O-])n1	-4	17%	30%	-15
COc1cc2c(cc1OC)C1C(C(=O)Nc3ccccc3N3CCN(C)CC3)c3ccccc3C(=O)N1CC2 (stereo not given)	-5	-7%	-150%	9
CCC(C)NC(=O)CSc1ncccc1C(=O)O (stereo not given)	-2	-8%	/	-6
Cc1nn(Cc2ccccc2)c(Cl)c1C(=O)OC(C)C(=O)Nc1ccc(F)cc1Cl (stereo not given)	-1	?	13µM*	-5
CCC(Sc1nc(C)cc(C)n1)C(=O)Nc1nccs1 (stereo not given)	-8	?	13µM*	-26
O=c1c2ccccc2nc(/C=C/c2cc(Br)ccc2O)n1CCCO	-2	1.3µM*	?	1
C/C(=N\NC(=O)c1nnn(-c2nonc2N)c1CN1CCCCC1)c1ccccc1O	-5	?	16%	20
CSc1nncc(/C(C)=N\Nc2cccc(C)c2)n1	6	15%	3%	20
CCN(c1ccccc1)S(=O)(=O)c1cc([N+](=O)[O-])ccc1N	28*	46%	5%	58*
O=C(NCCN1CCCCCC1)C1CC(=O)N(CCc2ccccc2)C1 (stereo not given)	1	4%	16%	-11
COc1cc([N+](=O)[O-])ccc1N/C=C/C(=O)c1cccs1	27*	313%	275%	60*
Cc1cccc2c(N=Nc3ccccc3)c(O)[nH]c12	65*	118%	21%	57*
Cc1cc(NC(=O)CC2CCCC2)ccc1Br	26*	85%	83%	62*
CCOC(=O)c1cnc2ccc(C(=O)OC)cc2c1NCCN1CCOCC1	-2	9%	?	-14
O=C(C1CCN(c2nnc(-n3cccc3)s2)CC1)N1CCCCC1	20*	13%	-9%	20
CCCCCn1nc(C(=O)N2CCc3ccccc32)c2ccccc2c1=O	/	10µM*	?	/
SMILES	CHX counter	Pf growth 48h	Pf growth 96h	Shiga toxin inh
Nc1c(-c2ccc(Cl)cc2)nnn1-c1ccccc1	45*	107%	8%	98*
Cc1nn(CC(=O)NCCC2=CCCCC2)c(C)c1[N+](=O)[O-]	/	?	13%	/
O=C(Cn1c(=O)c2cccn2c2cccnc21)N1CCN(c2ccccc2F)CC1	-1	-3%	?	-3
Cc1c(C(=O)Oc2cccc3cccnc23)cccc1[N+](=O)[O-]	41*	?	?	171*
CCN1CCN(Cc2ccc(NC(=O)c3cc(NC(=O)c4cc(-c5ccc(OC)cc5)n[nH]4)cc(OC)c3)cc2C(F)(F)F)CC1	2	0.12µM*	0.093µM*	18
CCc1csc(CNC(=O)C2CCC(=O)N(Cc3cccc(F)c3)C2)n1 (stereo not given)	-2	12%	5%	-25
Cc1ccc(C(=O)N/C(=C\c2ccc(C(C)C)cc2)C(=O)NCCCN2CCOCC2)cc1	-3	-11%	?	39
N#Cc1nc(-c2ccccc2F)oc1NCCN1CCOCC1	-3	/	9.3µM*	1
CCN(C(=O)COC(=O)c1ccc(Br)o1)C1CCCCC1	3	4%	14%	-17
COc1ccc([C@H]2[C@H](C(=O)OC(C)(C)C)N3N=Cc4ccccc4C3C23C(=O)c2ccccc2C3=O)cc1OC (stereo not given in full)	10	10µM*	9.3µM*	46
Cc1nn(-c2ccc(Cl)c(Cl)c2)c(=O)c2ccccc12	-5	94%	/	12
O=C(Nc1ccccn1)c1onc2c1CCCC2	30*	48%	110%	10
CCOC(=O)c1ccc(N2Cc3cc(C)c(C)cc3C2)cc1O	19*	32%	0%	17
O=C(NCCc1ccncc1)c1ccc2nc(Cc3cccc(Cl)c3)oc2c1	0	10%	-44%	-10
Cc1ccc(Nc2cc(C)c3ccc(O)cc3n2)cc1C	43*	?	?	83*
COC(=O)c1[nH]c2ccc(Br)cc2c1NC(=O)CN1CCCCC1CCO (stereo not given)	-1	?	5.2µM*	35
COc1ccccc1CNC(=O)COC(=O)c1cccnc1SCC(=O)NCc1ccccc1OC	29*	16%	0%	68*
O=C(CCC(=O)Nc1ccccc1)NCCO	-2	15%	0%	-2
CCOc1ccc(NC(=S)NC(=O)c2cccnc2)c([N+](=O)[O-])c1	8	-8%	?	5
COC(=O)c1cccc(NC(=O)CSc2nnc(C3CC3)n2C)c1	-4	2%	18%	-14
O=C(COc1nsnc1N1CCOCC1)Nc1ccc(Cl)cc1	-2	11%	-7%	3
COc1cccc(C2c3[nH]c4ccccc4c3C[C@H]3C(=O)N(c4ccccc4C(=O)NCCCN4CCOCC4)C(=O)N23)c1 (stereo not given in full)	-3	15µM*	12µM*	-4
Cc1cc(NC(=O)Cc2ccccc2)c2ccccc2n1	0	-14%	?	-10
CCCCOc1ccccc1NC(=O)CC1Nc2ccccc2NC1=O (stereo not given)	18	1.7µM*	-6%	4
CN(Cc1nccn1C)C(=O)c1ccc2nc(Cc3ccccc3F)oc2c1	55*	2%	?	69*
CSc1nc(N)c(C(=O)NC2CCCCC2)s1	38*	31%	45%	75*
CCn1c(CC(=O)Nc2ccc(F)cc2)nnc1SCC(=O)Nc1nnc(C)s1	-7	11%	14%	-13
CC(C)C(NC(=O)c1ccco1)C(=O)NCc1ccc(C(=O)O)cc1 (stereo not given)	-4	18%	42%	-8
CCOC(=O)c1cc2c(s1)-c1c(C)cccc1OC2	51*	/	?	168*
CNC(=O)c1c(NC(=O)c2ccc(S(=O)(=O)N(C)c3ccccc3)cc2)sc2c1CCN(C(C)C)C2	-4	0.59µM*	?	-9
